Assay results from PubChem BioAssay.

assay: small-molecule microarray binders of probe aEGFR, primary screen, biochemical, biotinylated probe, 635/667 nm fluorescence (AID 1097); conditions: higher = more signal;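 further: probe is a biotinylated anti-EGFR antibody binding compounds printed on slides; score combines fluorescence near 667 nm and signal to noise of each spot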

Going from `CCCCCCc1nc(CCCc2cc3c(c(CCCCCC)n2)[Si](C(C)C)(C(C)C)OC3)cc2c1[Si](C(C)C)(C(C)C)OC2` to `CCCCCN1CC=CC23O[C@@H]4/C=C\CCC(C)OC(=O)C4[C@H]2C(=O)N(CCCCCO)[C@@H]3C1=O` (stereo not given in full), the composite z-score rises from -0.287 to -0.149.

Going from `COc1cccc(C(=O)O[C@H]2CC[C@]3(C)C4=C(CCC3C2(C)C)[C@]2(C)CC[C@H]([C@H](C)CCCC(C)C)[C@@]2(C)CC4)c1` (stereo not given in full) to `C=C(C(=O)CC[C@H](OC(C)=O)c1ccc(OCCO)cc1)C(C)C`, the composite z-score falls from -0.0158 to -0.156.

Going from `O=C1N(CCS(=O)(=O)c2ccccc2)Cc2ccccc2C[C@]12N=C(c1ccc(OCCCO)cc1)O[C@@H]2c1ccccc1` to `O=C(NCc1ccccc1)[C@]1(CCS(=O)(=O)c2ccccc2)N=C(c2ccc(OCCCO)cc2)O[C@@H]1c1ccccc1`, the composite z-score rises from 0.177 to 0.219.

Going from `O=C1C2C=CC(C(O)c3cccs3)N(Nc3ccccc3F)C2C(=O)N1c1ccccc1` (stereo not given) to `CC(C)c1ccc(NN2C(C(O)c3cccc(O)c3)C=CC3C(=O)N(c4ccccc4)C(=O)C32)cc1` (stereo not given), the composite z-score rises from -0.11 to -0.0053.

Going from `COc1ccc(NN2C(C(O)c3ccc(OC)c(OCc4ccccc4)c3)C=CC3C(=O)N(C4CCCCC4)C(=O)C32)cc1` (stereo not given) to `CCOc1cc(C(O)C2C=CC3C(=O)N(c4ccccc4)C(=O)C3N2Nc2ccc([N+](=O)[O-])cc2)ccc1O` (stereo not given), the composite z-score rises from -0.0688 to -0.067.

Compared with `COCCOC(=O)N1C(=O)[C@@]2(c3cc(C#CCNC(N)=O)ccc31)[C@H](C(=O)N1CCN(c3ncccn3)CC1)[C@H]1C(=O)O[C@H](c3ccccc3)[C@H](c3ccccc3)N1[C@@H]2c1ccccc1OCCO`, `COCCOC(=O)N1C(=O)[C@@]2(c3cc(C#CCC(C(=O)OC)C(=O)OC)ccc31)[C@H](c1ccccc1OCCO)N1[C@H](c3ccccc3)[C@H](c3ccccc3)OC(=O)[C@H]1[C@@H]2C(=O)N1CCc2cc(OC)c(OC)cc2C1` is higher in composite z-score: -0.0286 for the first, 0.0637 for the second.

Compared with `C=CC[C@]1(C(=O)N2CCOCC2)N=C(c2ccc(OCCCO)cc2)O[C@H]1c1ccccc1`, `[N-]=[N+]=Nc1ccccc1[C@@H]1OC(c2ccc(OCCCO)cc2)=N[C@]1(CCS(=O)(=O)c1ccccc1)C(=O)N1CCOCC1` is higher in composite z-score: -0.165 for the first, 0.65 for the second.

Compared with `CCOC(=O)C1=CC[C@@H](c2ccccc2)N(S(=O)(=O)c2ccc(C)cc2)[C@H]1C(=O)OCC`, `CC(C)N1C(=O)c2ccccc2[C@@H](C(=O)NCCCN(C)C)[C@@H]1c1ccc(CO)cc1` is lower in composite z-score: 0.202 for the first, -0.0435 for the second.

First: CC=CC(O)C1C=CC2C(=O)N(c3ccccc3)C(=O)C2N1Nc1ccc(C(C)C)cc1 (stereo not given)
Second: CC(C)C(O)C1C=CC2C(=O)N(c3ccccc3)C(=O)C2N1Nc1ccc(C#N)cc1 (stereo not given)
The composite z-score of the first is lower: 0.14 for the first, 0.154 for the second.

Compared with `O=C1OCCC=C[C@H]2OC34C=CCN(c5ccc6ccccc6c5)C(=O)[C@H]3N(CCCCCO)C(=O)[C@@H]4C12` (stereo not given in full), `Cc1ccccc1C(O)C1C=CC2C(=O)N(C)C(=O)C2N1Nc1ccccc1` (stereo not given) is higher in composite z-score: -0.157 for the first, -0.0634 for the second.

Going from `CCOC(=O)C[C@H]1[C@H](OC(=O)c2ccc(C(=O)c3ccccc3)cc2)[C@@H](NC(=O)C2CCCCC2)c2cc(OCCCO)ccc2N1C(=O)c1ccccc1` to `NC(=O)NCC#Cc1ccc2c(c1)[C@]1(C(=O)N2)[C@H](C(=O)N2CCCCCCC2)[C@H]2C(=O)O[C@H](c3ccccc3)[C@H](c3ccccc3)N2[C@@H]1c1ccc(OCCO)cc1`, the composite z-score rises from 0.0546 to 0.864.

Going from `O=C1[C@]2(CO)C=C(Br)[C@@H](C[C@@H]2c2ccccc2)[C@@]12CO2` to `O=C1c2ccccc2[C@@]2(Cc3ccccc3N(Cc3ccccc3)C2=O)[C@H](c2ccc(CO)cc2)N1C1CCCCC1`, the composite z-score falls from -0.0828 to -0.2.

Going from `O=C(CS)NCCCCCCNC(=O)[C@H]1C[C@H]2C(=O)N3CCC[C@H]3C(=O)N2[C@H]1c1cccc(OCCO)c1` to `COc1ccc(CCNC(=O)[C@@]2(c3ccc([N+](=O)[O-])cc3)CC(=O)N(CC34CC5CC(CC(C5)C3)C4)[C@@H]2c2ccc(CO)cc2)cc1`, the composite z-score rises from 0.0219 to 0.544.

Going from `COCC(=C=CC[C@H](O)c1ccc(OCCO)cc1)C[C@H](O)c1cc(Cl)cc(Cl)c1O` to `CN1CCC(CCCO)=CC1c1ccc(CN2CCCC2)cc1` (stereo not given), the composite z-score rises from -0.0334 to 0.337.

Going from `O=C1O[C@H](c2ccccc2)[C@H](c2ccccc2)N2[C@H]1[C@@H](C(=O)Nc1nc3ccccc3s1)[C@]1(C(=O)Nc3ccccc31)[C@H]2c1ccc(O)cc1` to `C=C[C@@H](COC(C)=O)N(Cc1ccc([N+](=O)[O-])cc1)S(=O)(=O)c1ccc(Br)cc1`, the composite z-score rises from -0.0644 to 0.158.
